Experimental data: PubChem BioAssay AID1159580 (chemical genetic matrix, 2015)
In all, about 5,500 compounds went through this assay and about 2,000 (36%) were called active. About 18% were inconclusive and are not listed. No stated cut-off is given here; in the data, active means normalized growth mostly below about 0.91 (no sharp cut-off); inconclusive means no clear call, values can overlap the other calls; inactive means mostly above about 0.92. This is one part of the list.

Test: chemical genetic growth profiling, strain panel (AID 1159580);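 further: tested at 20 µM; growth read once vehicle control cultures reached saturation at 30 °C; 1 = growth at the plate median or of vehicle wells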
Conditions: growth OD

Measured: normalized growth

CC(=O)[C@H]1CCC2C3CC=C4C[C@@H](O)CC[C@]4(C)C3CC[C@@]21C (stereo partly specified)
inactive: S. cerevisiae deletion strains, locus YKL068W, stronger effect = lower value 1.01 | S. cerevisiae deletion strains, locus YKL085W, strain MDH1 (second series), stronger effect = lower value 0.982 | S. cerevisiae deletion strains, locus YKL085W, strain MDH1, stronger effect = lower value 0.982 | S. cerevisiae deletion strains, locus YKL160W, strain elf1, stronger effect = lower value 0.944 | S. cerevisiae deletion strains, locus YKL190W, strain CNB1, stronger effect = lower value 0.97 | S. cerevisiae deletion strains, locus YKR001C, strain vps1, stronger effect = lower value 0.991 | S. cerevisiae deletion strains, locus YKR026C, strain gcn3, stronger effect = lower value 1.01 | S. cerevisiae deletion strains, locus YKR091W, strain srl3, stronger effect = lower value 1.01 | S. cerevisiae deletion strains, locus YLL001W, strain dnm1, stronger effect = lower value 0.928 | S. cerevisiae deletion strains, locus YLL041C, strain sdh2, stronger effect = lower value 0.999 | S. cerevisiae deletion strains, locus YLR027C, strain aat2, stronger effect = lower value 0.926 | S. cerevisiae deletion strains, locus YLR058C, strain SHM2, stronger effect = lower value 0.995 | S. cerevisiae deletion strains, locus YLR102C, strain apc9, stronger effect = lower value 1.03 | S. cerevisiae deletion strains, locus YLR113W, strain HOG1, stronger effect = lower value 1.01 | S. cerevisiae deletion strains, locus YLR221C, strain rsa3, stronger effect = lower value 0.923 | S. cerevisiae deletion strains, locus YLR258W, strain gsy2, stronger effect = lower value 0.961 | S. cerevisiae deletion strains, locus YLR268W, strain sec22, stronger effect = lower value 0.949 | S. cerevisiae deletion strains, locus YLR330W, strain CHS5, stronger effect = lower value 1.02 | S. cerevisiae deletion strains, locus YLR342W, strain FKS1 (second series), stronger effect = lower value 0.896 | S. cerevisiae deletion strains, locus YLR342W, strain FKS1, stronger effect = lower value 0.915 | S. cerevisiae deletion strains, locus YLR357W, strain rsc2, stronger effect = lower value 1.09 | S. cerevisiae deletion strains, locus YLR370C, strain arc18, stronger effect = lower value 0.987 | S. cerevisiae deletion strains, locus YLR371W, strain rom2, stronger effect = lower value 1.02 | S. cerevisiae deletion strains, locus YLR384C, strain iki3, stronger effect = lower value 0.998 | S. cerevisiae deletion strains, locus YML016C, strain PPZ1, stronger effect = lower value 1 | S. cerevisiae deletion strains, locus YML032C, strain rad52, stronger effect = lower value 0.952 | S. cerevisiae deletion strains, locus YML120C, strain ndi1, stronger effect = lower value 0.934 | S. cerevisiae deletion strains, locus YML124C, strain tub3, stronger effect = lower value 1.04 | S. cerevisiae deletion strains, locus YMR058W, strain fet3, stronger effect = lower value 0.946 | S. cerevisiae deletion strains, locus YMR078C, strain ctf18, stronger effect = lower value 1.01 | S. cerevisiae deletion strains, locus YMR125W, strain sto1, stronger effect = lower value 0.988 | S. cerevisiae deletion strains, locus YMR129W, stronger effect = lower value 0.985 | S. cerevisiae deletion strains, locus YMR205C, strain PFK2, stronger effect = lower value 0.944 | S. cerevisiae deletion strains, locus YMR223W, strain ubp8, stronger effect = lower value 0.964 | S. cerevisiae deletion strains, locus YMR231W, strain pep5, stronger effect = lower value 1 | S. cerevisiae deletion strains, locus YMR263W, strain SAP30, stronger effect = lower value 0.979 | S. cerevisiae deletion strains, locus YMR307W, strain GAS1, stronger effect = lower value 1.19 | S. cerevisiae deletion strains, locus YNL067W, strain RPL9B, stronger effect = lower value 0.935 | S. cerevisiae deletion strains, locus YNL128W, strain TEP1, stronger effect = lower value 1.01 | S. cerevisiae deletion strains, locus YNL153C, strain GIM3, stronger effect = lower value 0.948 | S. cerevisiae deletion strains, locus YNL183C, strain NPR1, stronger effect = lower value 0.866 | S. cerevisiae deletion strains, locus YNL209W, strain ssb2, stronger effect = lower value 0.983 | S. cerevisiae deletion strains, locus YNL233W, strain BNI4, stronger effect = lower value 0.93 | S. cerevisiae deletion strains, locus YNL248C, strain rpa49, stronger effect = lower value 0.899 | S. cerevisiae deletion strains, locus YNL250W, strain rad50, stronger effect = lower value 1 | S. cerevisiae deletion strains, locus YNL271C, strain bni1, stronger effect = lower value 1.02 | S. cerevisiae deletion strains, locus YNL298W, strain CLA4, stronger effect = lower value 0.999 | S. cerevisiae deletion strains, locus YNL322C, strain KRE1 (second series), stronger effect = lower value 1.03 | S. cerevisiae deletion strains, locus YNL322C, strain KRE1, stronger effect = lower value 1.01 | S. cerevisiae deletion strains, locus YNR049C, strain mso1, stronger effect = lower value 1.01 | S. cerevisiae deletion strains, locus YNR052C, strain pop2, stronger effect = lower value 0.992 | S. cerevisiae deletion strains, locus YOL006C, strain TOP1, stronger effect = lower value 0.68 | S. cerevisiae deletion strains, locus YOL012C, strain htz1 1.1 | S. cerevisiae deletion strains, locus YOL147C, strain pex11, stronger effect = lower value 1.02 | S. cerevisiae deletion strains, locus YOR001W, strain rrp6, stronger effect = lower value 0.904 | S. cerevisiae deletion strains, locus YOR061W, strain CKA2, stronger effect = lower value 0.991 | S. cerevisiae deletion strains, locus YOR069W, strain VPS5, stronger effect = lower value 1.01 | S. cerevisiae deletion strains, locus YOR070C, strain gyp1, stronger effect = lower value 0.956 | S. cerevisiae deletion strains, locus YOR080W, strain dia2, stronger effect = lower value 0.986 | S. cerevisiae deletion strains, locus YOR083W, strain WHI5, stronger effect = lower value 0.907 | S. cerevisiae deletion strains, locus YOR106W, strain vam3, stronger effect = lower value 0.927 | S. cerevisiae deletion strains, locus YOR136W, strain idh2, stronger effect = lower value 1.01 | S. cerevisiae deletion strains, locus YOR144C, strain elg1, stronger effect = lower value 1.03 | S. cerevisiae deletion strains, locus YOR231W, strain MKK1, stronger effect = lower value 0.958 | S. cerevisiae deletion strains, locus YOR265W, strain rbl2, stronger effect = lower value 0.967 | S. cerevisiae deletion strains, locus YOR270C, strain vph1, stronger effect = lower value 0.783 | S. cerevisiae deletion strains, locus YOR290C, strain snf2, stronger effect = lower value 0.947 | S. cerevisiae deletion strains, locus YOR316C, strain cot1, stronger effect = lower value 1.03 | S. cerevisiae deletion strains, locus YPL055C, strain LGE1, stronger effect = lower value 0.869 | S. cerevisiae deletion strains, locus YPL078C, strain atp4, stronger effect = lower value 0.898 | S. cerevisiae deletion strains, locus YPL240C, strain hsp82, stronger effect = lower value 1 | S. cerevisiae deletion strains, locus YPL241C, strain CIN2, stronger effect = lower value 1 | S. cerevisiae deletion strains, locus YPL256C, strain CLN2, stronger effect = lower value 1.02 | S. cerevisiae deletion strains, locus YPR119W, strain clb2, stronger effect = lower value 1.02 | S. cerevisiae deletion strains, locus YPR141C, strain kar3, stronger effect = lower value 1.05 | S. cerevisiae deletion strains, locus YPR163C, strain tif3, stronger effect = lower value 1.02 | S. cerevisiae deletion strains, locus YPR167C, strain met16, stronger effect = lower value 1.01 | S. cerevisiae deletion strains, strain wtn01, stronger effect = lower value 0.948 | S. cerevisiae strains, strain wild type, stronger effect = lower value 0.962
active: S. cerevisiae deletion strains, locus YKL009W, strain mrt4, stronger effect = lower value 0.856 | S. cerevisiae deletion strains, locus YLL026W, stronger effect = lower value 0.912 | S. cerevisiae deletion strains, locus YLR039C, strain RIC1, stronger effect = lower value 0.487 | S. cerevisiae deletion strains, locus YLR262C, strain YPT6 (second series), stronger effect = lower value 0.456 | S. cerevisiae deletion strains, locus YLR262C, strain YPT6, stronger effect = lower value 0.532 | S. cerevisiae deletion strains, locus YLR320W, strain mms22, stronger effect = lower value 0.646 | S. cerevisiae deletion strains, locus YLR418C, strain cdc73, stronger effect = lower value 0.791 | S. cerevisiae deletion strains, locus YNL071W, strain lat1, stronger effect = lower value 0.716 | S. cerevisiae deletion strains, locus YNL307C, strain MCK1, stronger effect = lower value 0.649 | S. cerevisiae deletion strains, locus YOR184W, strain ser1, stronger effect = lower value 0.75 | S. cerevisiae deletion strains, locus YPL051W, strain arl3, stronger effect = lower value 0.903 | S. cerevisiae deletion strains, locus YPL106C, strain sse1, stronger effect = lower value 1.16 [resistant]
